Screens: PubChem, National Center for Advancing Translational Sciences (NCATS)
Luciferase inh: inhibitors of firefly (Photinus pyralis) luciferase; Potency, µM (doses to about 115 µM), hits mostly inhibitors; P08659; 2.5% of 76,000 active; purified P. pyralis luciferase, luminescence, biochemical; note: nearly all actives have a fitted effect of over 65% in size
Target sequence (P08659 whole entry, looked up): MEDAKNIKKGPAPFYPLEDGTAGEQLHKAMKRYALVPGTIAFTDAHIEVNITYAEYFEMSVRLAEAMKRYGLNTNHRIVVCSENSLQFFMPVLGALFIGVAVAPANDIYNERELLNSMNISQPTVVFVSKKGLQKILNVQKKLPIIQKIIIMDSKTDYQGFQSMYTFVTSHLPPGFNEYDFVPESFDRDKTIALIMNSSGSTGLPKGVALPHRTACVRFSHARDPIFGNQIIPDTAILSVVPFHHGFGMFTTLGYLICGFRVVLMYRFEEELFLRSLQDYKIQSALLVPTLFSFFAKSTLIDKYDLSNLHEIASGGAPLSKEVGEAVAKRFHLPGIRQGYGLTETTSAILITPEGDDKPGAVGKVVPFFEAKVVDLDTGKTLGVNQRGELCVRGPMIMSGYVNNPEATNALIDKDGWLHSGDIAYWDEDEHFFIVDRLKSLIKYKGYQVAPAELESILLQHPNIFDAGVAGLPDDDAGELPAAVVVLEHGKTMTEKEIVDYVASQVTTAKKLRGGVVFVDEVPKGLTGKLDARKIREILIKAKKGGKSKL
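Luminescence read by CCD imager after adding enzyme (10nM final) to wells holding compound, titrated in qHTS. Substrates 10uM each D-luciferin and ATP; buffer 50mM Tris acetate pH 7.5, 10mM Mg acetate, Tween-20, BSA.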
SNCA viab count: cell viability loss counter-screen; HEK-293-SNCA-luc viability, GF-AFC fluorescence, 24 h; 0.12% of 150,000 active; Potency, µM (top dose mostly 57.1 µM), without a hit: top-dose activity change, negative = cytotoxicity, actives largely listed as cytotoxic;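 note: 0% = DMSO-treated cells and -100% = medium-only wells without cells; nearly all actives have a fitted effect of over 30% in size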
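HEK-293-SNCA-luc cells (1500/well) plated 24 h, then exposed 24 h to a dilution series; GF-AFC added 30 min at 37C, fluorescence 405/540 nm; normalised to medium-only and DMSO wells, Hill fit.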
hNpr1 antagonist: blocks ANP-stimulated signaling of human Npr1 receptor; P16066; HEK293 hNpr1 GloSensor cGMP, ANP-stimulated luminescence; Potency, µM (highest dose often 46.3 µM), for inactives: at the highest dose activity change, negative = inhibition, usual class: inhibitors; 1.6% of 76,000 active; AID 1347048; calls by dose curve; note: nearly all actives have a fitted effect of over 60% in size
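Compound pre-incubated 30 min at room temperature on GloSensor-loaded HEK293 cells stably carrying hNpr1 and the pGS-40F cGMP biosensor. Stimulation uses hNppA at 0.1 nM final; luminescence is taken at baseline and 20 min post-agonist.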
HEK cytotox: cytotoxic compounds in HEK 293 cells; HEK 293 viability, ATP luminescence (CellTiter-Glo), 48-72 h; Potency, µM (series often up to 115 µM), without a hit: at the highest dose activity change, negative = cytotoxicity, usual class: inhibitors; 6.6% of 94,000 active; note: nearly all actives have a fitted effect of over 60% in size
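Cells seeded first (HEK 293, 250 cells/well), then compound added by pintool. Incubation ran 48 or 72 hr at 37 degree Celsius. CellTiter-Glo was added and luminescence imaged after 10 min at room temperature.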
SNCA expr inhib: reduces expression of the alpha-synuclein gene | HEK-293 SNCA-luciferase knock-in, luminescence, 24 h | Potency, µM (titrated, usually from 57.2 µM), for the others: top-dose activity change, negative = inhibition, hits mostly inhibitors | 0.17% of 140,000 active;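 note: plate controls were DMSO cells for no effect and cell-free wells for full effect; nearly all actives have a fitted effect of over 45% in size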
NIH3T3 tox: kills NIH 3T3 cells. NIH 3T3 viability, CellTiter-Glo ATP luminescence, 48-72 h. Potency, µM (highest dose often 96.7 µM), without a hit: top-dose activity change, negative = cytotoxicity, actives largely listed as inhibitors. 4.3% of 94,000 active; note: nearly all actives have a fitted effect of over 55% in size
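Luminescent ATP readout (CellTiter-Glo, 10 min RT) after 48 or 72 hr compound exposure of NIH 3T3 cells seeded at 400 cells/well in 1536-well format; quantitative HTS.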
* = called active by the depositor; i = inactive; ? = inconclusive; . = no result shown; ! = not active in a repeat; [ ] = another dose, or the depositor's remark. Most compounds without a hit are left out; they make up all but 7.2% or so of the library. Unless noted, calls come from the whole dose curve; as a rule, active = well fitted curve in the direction sought with a large enough effect; inconclusive = small, poorly fitted or top-dose-only effect, or another doubt; inactive = no such curve, though single readings can be large; an effect the other way counts as inactive or inconclusive. Unless noted, % is set by controls: 0 for no effect and ±100 for the full control effect; potency is the fitted concentration of half-maximal effect.

SMILES	Luciferase inh	SNCA viab count	hNpr1 antagonist	HEK cytotox	SNCA expr inhib	NIH3T3 tox
COc1ccc2c(c1)C=C(CN1CCC(CO)(Cc3ccccc3Cl)CC1)CO2	i	-11.6%	?	17.8µM*	?	?
Cc1ccccc1-n1cc(-c2ccnc(NC(C)Cc3ccncc3)n2)cn1 (stereo unspecified)	i	?	?	35.5µM*	?	?
COc1ccc(Cl)cc1-c1ccc2c(c1)C(=O)N1CCN(C(=O)c3cccs3)C[C@@H]1C(=O)N2	i	-5.7%	-15.9%	?	-18.1%	-27.6%
O=S(=O)(N[C@H]1CO[C@H]2[C@@H]1OC[C@@H]2n1nnnc1-c1ccccc1)c1cccc2cccnc12	i	6.1%	0.1%	-9.9%	-25.3%	-21.7%
COc1ccc(C(=O)N2CCN(CC3CC3)[C@@H]3CS(=O)(=O)C[C@@H]32)c(C)c1	i	8.9%	3.2%	i	6.3%	i
Cc1cc(C)cc(C2(CNC(=O)C3CC4(CCNCC4)CN3)CCCC2)c1 (stereo unspecified)	i	-12.1%	-12.2%	79.4µM*	-12.2%	?
COCCn1ccc2c(C3=CCOCC3)nc(-c3cccc(N4CCOCC4)c3)cc21	i	10.5%[87.6 µM]	1.8%[70.6 µM]	?	-5.9%[87.6 µM]	44.7µM*
CCN(CC)S(=O)(=O)c1ccc2nc(NC(=O)c3ccccc3OC)sc2c1	.	9.8%	.	.	32.6%	.
O=C(Nc1ccc(F)c(Cl)c1)c1cnc(-c2ccccc2)nc1-c1ccncc1	i	-25.5%	?	35.5µM*	?	25.1µM*
COc1ccc(-c2nc(-c3c(C)noc3C)cc3c2cc(-c2ccccc2)n3C)cn1	i	?	-17.4%[70.6 µM]	?	?	50.1µM*
COc1ccc(-c2cc(C[C@H]3CNCC[C@H]3CC(=O)NCc3ccccc3)no2)cc1	i	-1.8%[87.6 µM]	-18.6%[70.6 µM]	89.1µM*	-6.1%[87.6 µM]	112µM*
CC(=O)NC1(C)CCN(Cc2ccc(-c3ccc(N4CCOCC4)cc3)cc2)C1 (stereo unspecified)	?	0.4%[87.6 µM]	-13.7%[70.6 µM]	?	92.0%[87.6 µM]	?
O=C(c1cn[nH]c1)N1CCC(c2nc(CCOCC3CCOCC3)no2)C1 (stereo unspecified)	i	5.7%[12.5 µM]	1.8%	-20.9%	?	-19.4%
CS(=O)(=O)N1CC2(CCN(Cc3c[nH]c4ccccc34)C2)Cc2ccccc21 (stereo unspecified)	.	-2.1%	.	?	?	?
Cc1noc(C)c1-c1cc2c(cc(C)n2C)c(-c2ccccc2)n1	i	7.7%[87.6 µM]	1.3%[70.6 µM]	?	4.2%[87.6 µM]	50.1µM*
O=C(Nc1cc(F)cc(F)c1)c1cnc(-c2ccc(F)cc2)nc1-c1ccncc1	?	?	?	22.4µM*	-12.3%	20µM*
CCCCn1c(=O)c(C(=O)NC2CCCc3ccccc32)nc2cccnc21 (stereo unspecified)	.	0.3%	.	39.8µM*	1.4%	35.5µM*
Cc1noc(C)c1Cc1ccc(C(=O)N2CCCCCCNC(=O)CC2)o1	i	3.9%	3.9%	0.1%	-10.4%	-16.9%
O=C(NCCc1ccccc1)c1ccc2nc(-c3ccccn3)oc2c1	.	-0.9%[87.6 µM]	.	89.1µM*	118.1%[87.6 µM]	?
COCCNC(=O)c1cc(-c2ccc(F)cc2)c2nncn2n1	.	-2.6%[87.6 µM]	.	-2.7%[172 µM]	15.6%[87.6 µM]	-15.1%[138 µM]
COC1CN(c2cccc(F)c2)C12CCN(C(=O)NC1CCCCC1)CC2 (stereo unspecified)	i	-2.3%	1.8%	44.7µM*	13.8%	?
O=C(Nc1cccc(-n2cccn2)c1)C1CCCN1C(=O)c1ccoc1 (stereo unspecified)	i	1.4%	6.0%	-5.8%	-21.2%	3.8%
CCC(=O)N1CCN(c2nc3c(s2)CC(C(=O)Nc2ccc(C(C)C)cc2)CC3)CC1 (stereo unspecified)	i	-20.5%	?	35.5µM*	24.5%	?
O=C(Nc1cc(F)ccc1Cl)c1cnc(-c2ccccc2)nc1-c1ccncc1	i	7.9%	-21.8%	-7.9%	?	-11.4%
O=C(NCCNC(=O)C1CCCC1)c1cccc(-c2ccc(C(F)(F)F)cc2)c1	.	1.8%[12.5 µM]	.	?	3.1%	-39.0%
SMILES	Luciferase inh	SNCA viab count	hNpr1 antagonist	HEK cytotox	SNCA expr inhib	NIH3T3 tox
COc1ccc(-c2noc([C@@H]3Cc4nc[nH]c4CN3Cc3ccc(CO)o3)n2)cc1	39.8µM*	-20.2%[87.6 µM]	-4.7%[70.6 µM]	-24.5%[172 µM]	?	-25.1%[138 µM]
CN1CC(=O)N(C2CCNCC2)Cc2c(NCCOc3ccccc3)ncnc21	.	-2.4%	.	-9.9%	-7.8%	i
Cc1cnc(C(=O)N2CCCCCCNC(=O)[C@@H]3CCC[C@@H]32)cn1	i	6.0%	-0.8%	i	13.0%	i
COc1cc(OC)cc(C(=O)NC2CCN(c3cc(-c4ccc(F)cc4)[nH]n3)C2)c1 (stereo unspecified)	i	-11.7%	-3.5%	?	-25.7%	?
O=C(CCN1c2ccccc2Sc2ccccc21)N1CCCC(c2nc(C3CCOCC3)no2)C1 (stereo unspecified)	i	-7.6%	-25.5%	39.8µM*	-13.3%	?
CC(=O)NCCNC(=O)C[C@@H]1CCNC[C@@H]1Cc1cc(-c2ccccc2)on1	i	0.4%[87.6 µM]	-0.9%[70.6 µM]	i	-0.9%[87.6 µM]	i
COc1ccccc1-c1ccc(CN2CCCCC2C(=O)N2CCCC2)cc1 (stereo unspecified)	.	?	.	?	-0.4%	?
COc1cccc([C@@H]2CN(C(=O)c3n[nH]c4c3CCCC4)C[C@H]2C(=O)O)c1	i	11.9%	-2.1%	-5.8%	?	-9.5%
O=C(c1cccc(Cl)c1)N1CCCC(C(=O)N2CCC(c3nc4ncccc4[nH]3)CC2)C1 (stereo unspecified)	.	0.6%	.	-9.0%	-8.6%	-26.2%
Cc1noc2c(-c3cccc(CO)c3)cc(-c3cccc(C(F)(F)F)c3)nc12	i	?	-2.9%[70.6 µM]	44.7µM*	?	25.1µM*
Cc1cc(C)cc(-c2ccc(CN3CC4CCC(C3)N4c3ccc(C(F)(F)F)cc3)cc2)c1	.	-6.1%	.	-3.4%	-4.1%	-18.4%
COc1ccccc1-c1ccc2c(C(=O)NCc3cccs3)nn(C)c2n1	.	-14.2%	.	?	-8.3%	-34.6%
Cc1ccccc1NC(=O)c1cnc2c(c1)N(C(=O)Cc1ccc(C(C)C)cc1)CCC2	i	-24.4%[87.6 µM]	?	100µM*	-19.4%[87.6 µM]	89.1µM*
O=c1n(-c2ccc(C(F)(F)F)cc2)nc2n1CCN(Cc1cccc3ccccc13)C2	i	13.9%	-19.3%	28.2µM*!	-6.6%	?
CN1CCN(c2ccc(-c3noc([C@@H]4CCCN4C4CCCCC4)n3)cn2)CC1	i	23.5%[87.6 µM]	1.8%[70.6 µM]	79.4µM*	0.5%[87.6 µM]	79.4µM*
